# Calls of active or inactive are those of the source.
# Key:
# [1] = tested on: PRMT1 (protein arginine N-methyltransferase 1); assay: PRMT1 binders on small-molecule microarrays, primary screen, biochemical, small-molecule microarray, 635 nm fluorescence (AID 1088); settings: small-molecule microarray binding, higher = more signal;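 also: binding of Prmt1 protein to compounds spotted on small-molecule microarray slides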
# [2] = yeast growth modulation, basal conditions, primary screen, YJM789 clinical isolate, OD600, 24 h (AID 1089);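 also: growth of clinical yeast isolate S. cerevisiae YJM 789 seeded 1000 cells per well; test concentration not given here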; settings: S. cerevisiae YJM789 growth, higher = more signal, called active from +8 up or from −8 down
# [3] = fission yeast growth modulation, primary screen, strain 972, OD600, 24 h, no modulator (AID 1090);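 also: basal condition with compound alone and no growth modifier present; test concentration not given here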; settings: S. pombe 972 growth, higher = more signal, called active from +8 up or from −8 down
# [4] = S. cerevisiae growth modulation with rapamycin, primary screen, strain BY4716, OD600, 96 h (AID 1091); settings: higher = more signal, called active from +8 up or from −8 down; also: test concentration not given here
# [5] = biological target: Torsin-1A-interacting protein 2 (Homo sapiens) (UniProt Q8NFQ8); assay: LULL1 binders on small-molecule microarray, primary screen, cell lysate, human LULL1 lysate, 635/667 nm fluorescence (AID 1092); settings: hLULL1 lysate binding, 635 nm fluorescence, higher = more signal;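 also: probe is lysate of COS7 cells overexpressing human LULL1; score merges per-feature 667 nm fluorescence with signal-to-noise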
# Chain of Torsin-1A-interacting protein 2 (Homo sapiens) (Q8NFQ8 whole entry, looked up): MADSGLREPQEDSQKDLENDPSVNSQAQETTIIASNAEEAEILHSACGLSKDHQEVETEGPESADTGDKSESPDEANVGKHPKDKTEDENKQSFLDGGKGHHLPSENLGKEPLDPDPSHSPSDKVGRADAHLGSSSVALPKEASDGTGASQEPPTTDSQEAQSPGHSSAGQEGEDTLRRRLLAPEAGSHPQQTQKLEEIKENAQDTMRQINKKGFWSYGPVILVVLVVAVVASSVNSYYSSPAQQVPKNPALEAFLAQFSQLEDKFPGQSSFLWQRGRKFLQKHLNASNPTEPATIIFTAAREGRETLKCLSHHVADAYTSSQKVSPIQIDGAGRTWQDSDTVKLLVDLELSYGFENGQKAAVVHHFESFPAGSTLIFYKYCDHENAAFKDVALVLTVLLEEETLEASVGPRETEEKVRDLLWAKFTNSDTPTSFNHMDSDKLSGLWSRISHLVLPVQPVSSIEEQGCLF
# [6] = E. coli growth modulation, two-sided OD650, primary screen, E. coli filamentation project, strain DRC41, 24 h (AID 1093); settings: OD650, 24 h, higher = more signal, called active from +8 up or from −8 down;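 also: MC1000 strain lacking acrAB efflux and sulA so SOS filamentation is blocked; test concentration not given here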
# [7] = small-molecule microarray binders of probe aLefty2, primary screen, biochemical, biotinylated probe, 635/667 nm fluorescence (AID 1094); settings: higher = more signal;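 also: score merges spot fluorescence near 667 nm with spot signal-to-noise ratio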
# [8] = tested on: Noggin (protein binding on small-molecule microarray); assay: Noggin binders on small-molecule microarray, primary screen, biochemical, 635/667 nm fluorescence (AID 1095); settings: 635 nm fluorescence, higher = more signal;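 also: score merges 667 nm feature fluorescence with signal to noise over triplicate slides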
# [9] = biological target: Neurogenic locus notch homolog protein 3 (Homo sapiens) (UniProt Q9UM47); assay: NOTCH3 binders on small-molecule microarray, primary screen, biochemical, 635/667 nm fluorescence (AID 1096); settings: NOTCH3 binding, 635 nm fluorescence, higher = more signal
# Chain of Neurogenic locus notch homolog protein 3 (Homo sapiens) (Q9UM47 whole entry, looked up): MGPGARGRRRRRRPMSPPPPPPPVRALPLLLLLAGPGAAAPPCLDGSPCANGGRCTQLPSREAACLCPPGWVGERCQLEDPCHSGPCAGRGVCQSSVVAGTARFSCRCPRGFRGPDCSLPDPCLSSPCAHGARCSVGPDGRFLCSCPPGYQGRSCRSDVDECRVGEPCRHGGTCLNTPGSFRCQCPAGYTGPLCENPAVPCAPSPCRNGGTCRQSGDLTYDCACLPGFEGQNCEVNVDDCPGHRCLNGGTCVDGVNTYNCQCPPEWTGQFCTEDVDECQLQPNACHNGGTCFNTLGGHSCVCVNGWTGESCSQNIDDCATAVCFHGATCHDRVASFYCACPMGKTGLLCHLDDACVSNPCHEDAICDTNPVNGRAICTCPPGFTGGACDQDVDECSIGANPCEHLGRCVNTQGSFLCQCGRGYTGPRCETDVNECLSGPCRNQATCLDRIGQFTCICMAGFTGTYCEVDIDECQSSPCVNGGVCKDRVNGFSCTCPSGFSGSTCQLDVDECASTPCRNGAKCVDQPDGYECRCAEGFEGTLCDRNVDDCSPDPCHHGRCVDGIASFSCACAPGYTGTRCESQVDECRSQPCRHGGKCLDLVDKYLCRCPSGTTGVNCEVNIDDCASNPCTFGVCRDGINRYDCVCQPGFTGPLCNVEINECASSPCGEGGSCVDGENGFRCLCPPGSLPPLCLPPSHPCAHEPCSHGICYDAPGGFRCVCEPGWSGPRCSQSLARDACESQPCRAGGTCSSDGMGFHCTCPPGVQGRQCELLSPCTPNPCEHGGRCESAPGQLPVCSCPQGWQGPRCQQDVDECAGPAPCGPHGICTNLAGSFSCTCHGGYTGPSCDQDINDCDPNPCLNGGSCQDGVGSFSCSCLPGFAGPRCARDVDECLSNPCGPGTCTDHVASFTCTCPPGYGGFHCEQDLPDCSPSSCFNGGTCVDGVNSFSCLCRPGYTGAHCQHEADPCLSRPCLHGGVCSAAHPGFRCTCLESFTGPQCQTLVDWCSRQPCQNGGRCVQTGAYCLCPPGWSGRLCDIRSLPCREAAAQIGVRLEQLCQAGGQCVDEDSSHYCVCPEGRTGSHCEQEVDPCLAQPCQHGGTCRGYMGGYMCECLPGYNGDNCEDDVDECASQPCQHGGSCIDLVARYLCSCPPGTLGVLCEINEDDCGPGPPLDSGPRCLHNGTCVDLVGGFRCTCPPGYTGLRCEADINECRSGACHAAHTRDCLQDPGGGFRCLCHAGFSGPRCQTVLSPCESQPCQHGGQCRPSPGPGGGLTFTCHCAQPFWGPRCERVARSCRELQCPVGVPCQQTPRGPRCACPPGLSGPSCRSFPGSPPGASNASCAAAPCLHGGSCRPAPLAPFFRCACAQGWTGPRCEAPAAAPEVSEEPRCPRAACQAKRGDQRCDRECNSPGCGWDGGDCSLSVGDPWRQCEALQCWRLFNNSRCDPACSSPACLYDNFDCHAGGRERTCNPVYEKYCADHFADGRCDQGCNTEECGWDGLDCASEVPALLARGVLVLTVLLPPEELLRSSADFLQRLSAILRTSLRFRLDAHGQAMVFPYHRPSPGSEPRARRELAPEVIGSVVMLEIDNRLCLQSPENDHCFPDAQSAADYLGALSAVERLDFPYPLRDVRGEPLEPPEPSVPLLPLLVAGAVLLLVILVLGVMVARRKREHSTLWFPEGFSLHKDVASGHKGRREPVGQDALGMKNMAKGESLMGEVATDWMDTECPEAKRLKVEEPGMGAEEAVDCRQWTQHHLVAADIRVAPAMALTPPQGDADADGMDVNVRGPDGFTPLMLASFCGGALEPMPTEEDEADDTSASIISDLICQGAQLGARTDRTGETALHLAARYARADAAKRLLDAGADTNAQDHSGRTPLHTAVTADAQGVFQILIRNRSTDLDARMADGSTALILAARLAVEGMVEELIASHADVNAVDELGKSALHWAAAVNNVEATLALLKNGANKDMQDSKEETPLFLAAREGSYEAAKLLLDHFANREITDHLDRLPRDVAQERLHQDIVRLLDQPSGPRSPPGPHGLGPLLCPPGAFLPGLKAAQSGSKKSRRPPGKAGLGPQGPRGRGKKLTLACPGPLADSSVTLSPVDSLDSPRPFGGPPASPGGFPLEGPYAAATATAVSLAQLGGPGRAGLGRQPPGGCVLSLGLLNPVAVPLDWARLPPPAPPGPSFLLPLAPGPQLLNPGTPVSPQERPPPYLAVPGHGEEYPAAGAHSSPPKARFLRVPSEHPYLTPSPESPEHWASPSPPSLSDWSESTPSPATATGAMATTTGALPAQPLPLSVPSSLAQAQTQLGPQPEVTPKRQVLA
# [10] = small-molecule microarray binders of probe aEGFR, primary screen, biochemical, biotinylated probe, 635/667 nm fluorescence (AID 1097); settings: higher = more signal;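 also: probe is a biotinylated anti-EGFR antibody binding compounds printed on slides; score combines fluorescence near 667 nm and signal to noise of each spot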
# [11] = tested on: Plasmodium falciparum Sir2 (PF13_0152, Sir2A); assay: pfSir2 binders on small-molecule microarrays, primary screen, biochemical, small-molecule microarray, 635 nm fluorescence (AID 1098); settings: small-molecule microarray binding, fluorescence 635 nm; higher = more signal;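 also: score merges spot fluorescence intensity with its signal-to-noise ratio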
# [12] = small-molecule microarray binders of probe aDKK1, primary screen, biochemical, biotinylated probe, 635/667 nm fluorescence (AID 1099); settings: higher = more signal;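 also: score merges 667nm spot fluorescence with signal to noise across triplicate slides; reference of the scale not given here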
# [13] = small-molecule microarray binders of probe aCHRDL2, primary screen, biochemical, biotinylated probe, 635/667 nm fluorescence (AID 1100); settings: higher = more signal
# [14] = splicing luciferase reporter signal modulators, primary screen, spliceosome inhibition project, cell-based, HEK293, splice +/- reporter (AID 1101); settings: luminescence, 24 h, higher = more signal, called active from +8 up or from −8 down;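 also: HEK293 cells carrying a splicing-competent luciferase reporter gene; test concentration not given here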
# [15] = biological target: Fibroblast growth factor 10 (Homo sapiens) (UniProt O15520); assay: FGF10 binders on small-molecule microarrays, primary screen, biochemical, small-molecule microarray, 635 nm fluorescence (AID 1102); settings: FGF10 binding, fluorescence 635 nm, higher = more signal
# Chain of Fibroblast growth factor 10 (Homo sapiens) (O15520 whole entry, looked up): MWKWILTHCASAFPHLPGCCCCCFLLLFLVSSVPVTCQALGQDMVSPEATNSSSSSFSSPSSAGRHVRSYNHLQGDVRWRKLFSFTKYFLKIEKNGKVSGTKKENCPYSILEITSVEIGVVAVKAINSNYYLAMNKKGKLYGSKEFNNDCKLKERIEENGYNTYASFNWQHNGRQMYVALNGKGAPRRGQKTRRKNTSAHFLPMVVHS
# [16] = tested on: glycogen synthase kinase-3 (GSK3A per assay name; protocol says GSK3B); assay: GSK3 binders on small-molecule microarrays, primary screen, biochemical, small-molecule microarray, 635 nm fluorescence, GSK3A (AID 1103); settings: small-molecule microarray binding, fluorescence 635 nm; higher = more signal; also: the record names both GSK3A and GSK3B
# [17] = biological target: Epidermal growth factor receptor (Homo sapiens) (UniProt P00533); assay: EGFR binders on small-molecule microarrays, primary screen, biochemical, small-molecule microarray, 635 nm fluorescence (AID 1104); settings: EGFR binding, higher = more signal;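 also: score merges 667 nm emission intensity with spot signal to noise over triplicate slides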
# Chain of Epidermal growth factor receptor (Homo sapiens) (P00533 whole entry, looked up): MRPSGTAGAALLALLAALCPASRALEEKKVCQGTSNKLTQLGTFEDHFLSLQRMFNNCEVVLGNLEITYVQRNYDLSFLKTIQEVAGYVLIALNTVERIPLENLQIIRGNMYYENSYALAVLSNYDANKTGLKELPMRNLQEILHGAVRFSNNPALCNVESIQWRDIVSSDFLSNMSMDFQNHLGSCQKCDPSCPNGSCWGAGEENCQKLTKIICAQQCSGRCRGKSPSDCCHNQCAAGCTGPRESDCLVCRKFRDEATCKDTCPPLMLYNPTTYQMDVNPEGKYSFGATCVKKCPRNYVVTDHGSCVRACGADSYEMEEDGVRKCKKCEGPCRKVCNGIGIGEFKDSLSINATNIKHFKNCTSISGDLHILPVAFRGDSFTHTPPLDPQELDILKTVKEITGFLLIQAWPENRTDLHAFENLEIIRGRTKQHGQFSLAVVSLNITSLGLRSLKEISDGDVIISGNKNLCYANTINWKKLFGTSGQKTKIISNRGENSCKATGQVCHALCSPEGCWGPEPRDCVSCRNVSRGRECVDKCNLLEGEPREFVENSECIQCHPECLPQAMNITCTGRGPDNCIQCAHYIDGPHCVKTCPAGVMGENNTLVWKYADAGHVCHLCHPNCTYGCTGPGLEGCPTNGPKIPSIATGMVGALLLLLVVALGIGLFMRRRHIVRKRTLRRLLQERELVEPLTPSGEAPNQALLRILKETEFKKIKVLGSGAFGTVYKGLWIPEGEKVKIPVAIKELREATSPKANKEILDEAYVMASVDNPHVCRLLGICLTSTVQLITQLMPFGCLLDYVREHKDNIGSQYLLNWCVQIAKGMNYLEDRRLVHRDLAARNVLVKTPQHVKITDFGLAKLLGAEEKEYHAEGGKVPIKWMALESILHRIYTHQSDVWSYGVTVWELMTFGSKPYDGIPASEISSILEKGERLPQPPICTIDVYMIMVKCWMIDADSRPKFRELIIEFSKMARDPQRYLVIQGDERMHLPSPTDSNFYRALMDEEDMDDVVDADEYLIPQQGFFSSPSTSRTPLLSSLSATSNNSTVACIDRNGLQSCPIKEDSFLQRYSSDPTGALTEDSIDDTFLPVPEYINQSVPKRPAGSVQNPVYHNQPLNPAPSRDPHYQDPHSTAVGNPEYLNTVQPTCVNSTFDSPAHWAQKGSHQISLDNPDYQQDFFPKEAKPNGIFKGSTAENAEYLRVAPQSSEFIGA
# [18] = biological target: Follistatin-related protein 3 (Homo sapiens) (UniProt O95633); assay: FSTL3 binders on small-molecule microarrays, primary screen, biochemical, small-molecule microarray, 635 nm fluorescence (AID 1105); settings: FSTL3 binding, higher = more signal;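 also: score merges emission near 667 nm and signal to noise per printed spot across three slides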
# Chain of Follistatin-related protein 3 (Homo sapiens) (O95633 whole entry, looked up): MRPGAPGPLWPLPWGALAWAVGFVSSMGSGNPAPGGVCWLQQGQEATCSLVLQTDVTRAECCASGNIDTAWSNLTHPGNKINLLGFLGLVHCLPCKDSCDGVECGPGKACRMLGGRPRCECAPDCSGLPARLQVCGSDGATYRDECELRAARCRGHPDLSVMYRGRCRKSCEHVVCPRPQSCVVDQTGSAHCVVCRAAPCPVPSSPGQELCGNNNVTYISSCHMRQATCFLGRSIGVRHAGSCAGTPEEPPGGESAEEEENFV
# [19] = biological target: Dickkopf-related protein 1 (Homo sapiens) (UniProt O94907); assay: DKK1 binders on small-molecule microarrays, primary screen, biochemical, small-molecule microarray, 635 nm fluorescence scan (AID 1106); settings: DKK1 binding, higher = more signal;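 also: score merges emission near 667 nm with signal to noise over three replicate slides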
# Chain of Dickkopf-related protein 1 (Homo sapiens) (O94907 whole entry, looked up): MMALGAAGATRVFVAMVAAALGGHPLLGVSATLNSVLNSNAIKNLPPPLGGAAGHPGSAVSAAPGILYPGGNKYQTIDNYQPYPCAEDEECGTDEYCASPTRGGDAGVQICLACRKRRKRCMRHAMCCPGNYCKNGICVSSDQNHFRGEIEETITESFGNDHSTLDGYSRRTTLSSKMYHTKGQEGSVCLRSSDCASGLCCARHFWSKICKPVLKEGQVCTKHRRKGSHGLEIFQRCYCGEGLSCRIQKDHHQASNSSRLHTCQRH
# [20] = tested on: Inhibin beta A chain (activin A); assay: INHBA (activin A) binders on microarrays, primary screen, biochemical, small-molecule microarray, 635 nm fluorescence scan (AID 1107); settings: small-molecule microarray binding, higher = more signal;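 also: mouse activin A protein probed at 4.33 µg/mL on printed slides; score merges bound-protein fluorescence near 667 nm with spot signal-to-noise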
Compound,composite z-score [1],z-score [2],z-score [3],z-score [4],composite z-score [5],z-score [6],composite z-score [7],composite z-score [8],composite z-score [9],composite z-score [10],composite z-score [11],composite z-score [12],composite z-score [13],z-score [14],composite z-score [15],composite z-score [16],composite z-score [17],composite z-score [18],composite z-score [19],composite z-score [20]
C[C@H]1NC(=O)[C@@H](C)NC(=O)[C@@]23C(=O)N[C@@H](Cc4ccccc4)C2[C@H](C)[C@@]2(C)O[C@H]2C3/C=C/C/C=C\CNC1=O (stereo not given in full),-0.0842,1 (inactive),-0.696 (inactive),0.581 (inactive),-0.968,2.41 (inactive),-0.142,-0.142,-0.129,-0.131,1.66,-0.581,-0.781,-0.697 (inactive),0.14,0.0002,0.0021,0.171,0.422,1.28
C=CC[C@@]1(C(=O)N2CCOCC2)N=C(c2ccc(OCCCO)cc2)O[C@@H]1c1ccccc1,0.142,0.509 (inactive),-1.61 (inactive),0.352 (inactive),2.71,1.33 (inactive),0.0634,-0.506,-1.35,-0.0728,-0.406,0.853,0.845,-0.462 (inactive),0.293,0.175,-0.622,-0.72,-0.191,0.437
Cc1ccc(S[C@]2(C(=O)NC(C)C)CC(=O)N(C3Cc4ccccc4C3)[C@@H]2c2ccc(CO)cc2)cc1,1.53,0.106 (inactive),-1.65 (inactive),-0.517 (inactive),2.95,-2.16 (inactive),-0.222,-0.0057,0.506,-0.308,1.24,-0.786,0.556,-1.15 (inactive),-0.258,-0.106,-0.544,-0.0429,-1.2,-0.215
O=C1O[C@@H](c2ccccc2)[C@@H](c2ccccc2)N2[C@@H](c3ccc(OCCO)cc3)[C@]3(C(=O)Nc4ccc(C#CCCO)cc43)[C@@H](C(=O)N3CCN(c4ncccn4)CC3)[C@H]12,1.54,0.772 (inactive),1.04 (inactive),3.71 (inactive),2.69,1.14 (inactive),-0.124,1.24,1.14,-0.0828,1.13,0.0868,0.319,0.952 (inactive),1.19,0.935,0.16,1.07,0.116,0.666
C=C(CCCC)C(=O)CC[C@@H](OC(C)=O)c1ccccc1OCCO,0.0077,-0.837 (inactive),-18.7 (active),-1.57 (inactive),-0.325,0.682 (inactive),-0.214,-0.61,-0.524,-0.232,1.34,-0.283,-0.16,0.419 (inactive),-0.675,-1.31,-1.36,-1.06,-0.376,0.857

# Source: PubChem BioAssay
